In all, about 4,400 compounds went through this assay and about 390 (8.9%) showed an effect of 50% or more. The entries come from a sample that favours strong results as a whole.
The compounds below were run on Trypanosoma brucei (assay: DNDI: Inhibition of Human African Trypanosomiasis, SBRI 427, in vitro at 2 ug.mL-1).
Format: functional
For `CSc1ccc(Oc2nc(C)ccc2/C(=N/O)NC2CCc3ccccc32)cc1C` (stereo unspecified), the “% inhibition” value was 21%. For `Brc1ccc(-c2nc(CNC3CCN(Cc4ccccc4)CC3)co2)cc1`, the “% inhibition” value was 58%. `CSCCN/C(=N\O)c1cccnc1Oc1cccc2ccccc12` was tested, and the “% inhibition” value was 11%. For `CC1CC(C)CN(/C(=N\O)c2ccc(Oc3cccc4cccnc34)nc2)C1` (stereo unspecified), the “% inhibition” value was -24%. For `CC1CCN(/C(=N\O)c2ccc(Oc3c(F)c(F)cc(F)c3F)nc2)CC1`, the “% inhibition” value was 9%. `CCCCN(C)Cc1coc(-c2cccc3ccccc23)n1` was tested, and the “% inhibition” value was 16%. For `CCOc1ccccc1N(Cc1ccccc1)Cc1coc(-c2cccc(F)c2)n1`, the “% inhibition” value was 1%. With `CCOc1ccc(-c2nc(CN3CCN(c4cccc(Cl)c4)CC3)co2)cc1` the “% inhibition” value was -2%. `Cc1cc(N)nn1Cc1coc(-c2ccc(OC(F)(F)F)cc2)n1` was tested, and the “% inhibition” value was 97%. For `Cc1ccc(CCNCc2coc(-c3cccc(F)c3)n2)cc1`, the “% inhibition” value was -9%. In the case of `Cc1ccc(Oc2ncccc2/C(=N/O)NCc2cccnc2)c2c1CCC2`, the “% inhibition” value is reported as 6%. For `Cc1cc(C)cc(CN/C(=N\O)c2ccc(C)nc2Oc2cc(Cl)ccc2Cl)c1`, the “% inhibition” value was 64%. `C=CCN1CCN(/C(=N\O)c2ccc(C)nc2OCc2cccc(F)c2)CC1` was tested, and the “% inhibition” value was 3%. For `COc1ccc(CCN(C)Cc2coc(-c3ccc(F)cc3)n2)cc1OC`, the “% inhibition” value was -7%. `Cc1ccc(/C(=N/O)N(C)Cc2cccnc2)c(OCc2ccccc2F)n1` was tested, and the “% inhibition” value was 0%. In the case of `Cc1ccc(CNCc2coc(-c3ccccc3Br)n2)o1`, the “% inhibition” value is reported as 3%. With `Cc1cc(C)cc(Oc2ccc(/C(=N/O)NCC(C)(C)C)cn2)c1` the “% inhibition” value was 98%. With `COc1ccc(Oc2ncccc2/C(=N/O)N2C(C)CCC2C)cc1` (stereo unspecified) the “% inhibition” value was -10%. In the case of `O/N=C(/c1ccnc(Oc2cccc3c2CCCC3)c1)N1CCSCC1`, the “% inhibition” value is reported as 91%. For `CCOc1ccc(Oc2cc(/C(=N/O)NCc3ccc(C)o3)ccn2)cc1`, the “% inhibition” value was 24%. In the case of `COc1cc(C)ccc1Oc1nc(C)ccc1/C(=N/O)Nc1ccc(C(C)C)cc1`, the “% inhibition” value is reported as 8%. `COc1ccc(-c2nc(CNC(c3ccccc3)c3ccccc3)co2)cc1` was tested, and the “% inhibition” value was -28%. With `O/N=C(/c1cccnc1Oc1ccccc1OCc1ccccc1)N1CCOCC1` the “% inhibition” value was -16%. For `COc1ccc(CN/C(=N\O)c2cccnc2Oc2cc(Cl)ccc2Cl)cc1`, the “% inhibition” value was 5%. In the case of `CCc1ccc(Oc2ncccc2/C(=N/O)NCc2ccccc2OC)cc1`, the “% inhibition” value is reported as 99%. `CCOC(=O)C1CCCCN1Cc1coc(-c2ccccc2C)n1` (stereo unspecified) was tested, and the “% inhibition” value was 1%. In the case of `CCOc1ccccc1-c1nc(CNCc2ccc(C(C)(C)C)cc2)co1`, the “% inhibition” value is reported as 6%. `COc1cccc(-c2nc(CN3CCN(c4ccccc4)CC3)co2)c1` was tested, and the “% inhibition” value was 15%. `Fc1ccc(-c2nc(CNCCN3CCCC3)co2)cc1` was tested, and the “% inhibition” value was 1%. For `CCCCN(C)Cc1coc(-c2ccc(OC)cc2)n1`, the “% inhibition” value was 9%. With `Cc1ccc(N(C)Cc2coc(-c3cccc4ccccc34)n2)cc1` the “% inhibition” value was 6%. In the case of `CC(C)COc1ncccc1/C(=N/O)NCC1CCCO1` (stereo unspecified), the “% inhibition” value is reported as 6%. For `COc1ccc(Oc2nc(C)ccc2/C(=N/O)NCc2cccc(OC)c2)cc1`, the “% inhibition” value was 25%. For `N#CCCN(Cc1ccccc1)Cc1coc(-c2ccc(F)cc2)n1`, the “% inhibition” value was -7%. For `CSc1ccc(Oc2ncccc2/C(N)=N/O)cc1C`, the “% inhibition” value was 17%. In the case of `COc1ccc(Oc2ncccc2/C(=N/O)NCC2CC2)cc1`, the “% inhibition” value is reported as 99%. With `Cc1ccc(Oc2nc(C)ccc2/C(=N/O)NCc2c(F)cccc2F)c(C)c1` the “% inhibition” value was -3%. `CN(Cc1cccnc1)/C(=N\O)c1ccc(Oc2cc(Cl)ccc2Cl)nc1` was tested, and the “% inhibition” value was -14%. `Cc1cc(C)cc(CN/C(=N\O)c2ccc(Oc3cc(Cl)ccc3Cl)nc2)c1` was tested, and the “% inhibition” value was -11%. `Brc1ccc(-c2nc(CNCCN3CCCCC3)co2)cc1` was tested, and the “% inhibition” value was 43%. For `O/N=C(\NCc1c(F)cccc1F)c1cccnc1OCc1ccccc1`, the “% inhibition” value was 23%. `C=COCCCNCc1coc(-c2ccc(OC)cc2)n1` was tested, and the “% inhibition” value was -2%. For `Cc1ccc(Oc2nc(C)ccc2/C(=N/O)NCCN2CCCCC2)c(C)c1`, the “% inhibition” value was 0%. For `CC(NCc1coc(-c2cccc3ccccc23)n1)c1ccccc1` (stereo unspecified), the “% inhibition” value was 26%. In the case of `CSc1ccccc1Oc1ncccc1/C(=N/O)NCCN1CCCC1`, the “% inhibition” value is reported as 22%. In the case of `O/N=C(\NCc1cccnc1)c1ccnc(Oc2cc(Cl)ccc2Cl)c1`, the “% inhibition” value is reported as 17%. With `O/N=C(\NCC1CCCCC1)c1ccnc(Oc2cccc3c2CCCC3)c1` the “% inhibition” value was 96%. With `Cc1ccc(-c2nc(CN3CC[C@H]4CCCC[C@@H]4C3)co2)cc1` the “% inhibition” value was 25%. With `Cc1cc(C)n(/C(=N\O)c2ccnc(Oc3cccc4c3CCCC4)c2)n1` the “% inhibition” value was 57%. With `CN(Cc1cccnc1)/C(=N\O)c1ccc(Oc2ccc3ccccc3c2)nc1` the “% inhibition” value was 9%. In the case of `CCc1ccc(Oc2ccc(/C(=N/O)N3CCCCC3)cn2)cc1`, the “% inhibition” value is reported as 68%. With `CCOc1ccccc1CNCc1coc(-c2ccc(OC)cc2)n1` the “% inhibition” value was -13%. In the case of `CCOC(=O)C1CCCCN1Cc1coc(-c2ccc(O)cc2)n1` (stereo unspecified), the “% inhibition” value is reported as -1%. `CC1CC(C)CN(/C(=N\O)c2ccnc(Oc3ccc(F)c(Cl)c3)c2)C1` (stereo unspecified) was tested, and the “% inhibition” value was 16%. For `CCC(CC)N/C(=N\O)c1ccc(Oc2cc(C)cc(C(C)C)c2)nc1`, the “% inhibition” value was -7%. `CC(C)(C)c1ccc(-c2nc(CNCC3CC3)co2)cc1` was tested, and the “% inhibition” value was 99%. In the case of `Cc1cccc(Oc2ccc(/C(=N/O)NC(C)C)cn2)c1`, the “% inhibition” value is reported as 8%. In the case of `COc1ccc(-c2nc(CNC3CCN(Cc4ccccc4)C3)co2)cc1` (stereo unspecified), the “% inhibition” value is reported as 12%. With `Cc1ccc(Oc2ncccc2/C(=N/O)NC(C)C)c2c1CCC2` the “% inhibition” value was 8%. In the case of `COc1ccc(Oc2ncccc2/C(=N/O)NC2CCc3ccccc32)cc1` (stereo unspecified), the “% inhibition” value is reported as 97%. With `c1ccc(-c2nc(CN3CCN(C4CCCCC4)CC3)co2)cc1` the “% inhibition” value was -4%. In the case of `COc1cc(CN(C)Cc2coc(-c3ccc(Cl)cc3Cl)n2)cc(OC)c1OC`, the “% inhibition” value is reported as 0%. With `O/N=C(\NCC1CCCCC1)c1ccc(Oc2ccc(Cl)cc2)nc1` the “% inhibition” value was 93%. `COCC(C)N/C(=N\O)c1cccnc1Oc1ccc(C)c2c1CCC2` (stereo unspecified) was tested, and the “% inhibition” value was 12%. For `COc1ccc(-c2nc(CNc3cc(C(C)(C)C)nn3C)co2)cc1`, the “% inhibition” value was 7%. `COc1cc(CNCc2coc(-c3ccccc3Br)n2)cc(OC)c1OC` was tested, and the “% inhibition” value was -33%.
